{"source": "PubChem BioAssay (NCATS)", "note": "Results filed as inconclusive are left out. Active and inactive are the calls of the source. The call rests on the fitted dose curve; in most records, active means well fitted cell-killing curve with a large enough effect; inconclusive means small, poorly fitted or top-dose-only effect; inactive means flat fitted curve, though single readings scatter.", "data": [{"experiment": "Cell Viability - LYMP2-007 (AID 979);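 further: cells exposed to compound for 24 h before reading; 0% = DMSO only and the negative end = 92 µM tetraoctylammonium bromide; nearly all actives have a fitted effect of over 60% in size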", "details": "LYMP2-007 lymphoblastoid cell viability; series mostly up to 92.2 µM; activity change, negative = cytotoxicity: at the top concentration", "in_short": "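AC50 values come from Hill-equation fits of luminescent intracellular ATP (CellTiter-Glo, 30 min, room temperature) following 24 h compound exposure at 37 C. Cells: LYMP2-007 lymphoblastoid line, 2500 per well, in complete culture medium.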", "values": [{"smiles": "NC(=Nc1ccccc1)Nc1ccccc1", "activity change, negative = cytotoxicity": "2.06% (inactive)"}, {"smiles": "CN=C(NC#N)NCCSCc1nc[nH]c1C", "activity change, negative = cytotoxicity": "-2.71% (inactive)"}, {"smiles": "COc1ccc(CN(CCN(C)C)c2ccccn2)cc1", "activity change, negative = cytotoxicity": "-15.7% (inactive)"}, {"smiles": "CCCCOCCOCCOCc1cc2c(cc1CCC)OCO2", "activity change, negative = cytotoxicity": "-11.3% (inactive)"}, {"smiles": "NC(=O)N1c2ccccc2C=Cc2ccccc21", "activity change, negative = cytotoxicity": "-3.67% (inactive)"}, {"smiles": "O=c1[nH]c(=O)n([C@H]2C[C@H](O)[C@@H](CO)O2)cc1Br", "activity change, negative = cytotoxicity": "-0.615% (inactive)"}, {"smiles": "CCCCNC(=O)NS(=O)(=O)c1ccc(C)cc1", "activity change, negative = cytotoxicity": "-10.5% (inactive)"}, {"smiles": "COc1cc(Cc2cnc(N)nc2N)cc(OC)c1OC", "activity change, negative = cytotoxicity": "-9.35% (inactive)"}]}, {"experiment": "Cell Viability - LYMP2-008 (AID 980); further: on the % scale 0 is the no-effect control and ±100 the full control effect; nearly all actives have a fitted effect of over 60% in size", "details": "LYMP2-008 lymphoblastoid cell viability, qHTS; series mostly up to 92.2 µM; activity change, negative = cytotoxicity: at the top concentration", "in_short": "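Cytotoxicity determined from ATP-dependent luciferase luminescence (CellTiter-Glo) following 24 h compound exposure of human lymphoblastoid LYMP2-008 cells at 37 C. Concentration-response data fitted to the Hill equation to give AC50.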", "values": [{"smiles": "NC(=Nc1ccccc1)Nc1ccccc1", "activity change, negative = cytotoxicity": "-10% (inactive)"}, {"smiles": "CN=C(NC#N)NCCSCc1nc[nH]c1C", "activity change, negative = cytotoxicity": "5.07% (inactive)"}, {"smiles": "COc1ccc(CN(CCN(C)C)c2ccccn2)cc1", "activity change, negative = cytotoxicity": "-14.1% (inactive)"}, {"smiles": "CCCCOCCOCCOCc1cc2c(cc1CCC)OCO2", "activity change, negative = cytotoxicity": "-8.79% (inactive)"}, {"smiles": "Nc1nc(N)c2nc(-c3ccccc3)c(N)nc2n1", "activity change, negative = cytotoxicity": "-15.1% (inactive)"}, {"smiles": "NC(=O)N1c2ccccc2C=Cc2ccccc21", "activity change, negative = cytotoxicity": "-9.06% (inactive)"}, {"smiles": "O=c1[nH]c(=O)n([C@H]2C[C@H](O)[C@@H](CO)O2)cc1Br", "activity change, negative = cytotoxicity": "-5.55% (inactive)"}, {"smiles": "CCCCNC(=O)NS(=O)(=O)c1ccc(C)cc1", "activity change, negative = cytotoxicity": "-17.5% (inactive)"}, {"smiles": "COc1cc(Cc2cnc(N)nc2N)cc(OC)c1OC", "activity change, negative = cytotoxicity": "-3.03% (inactive)"}]}, {"experiment": "Cell Viability - LYMP2-010 (AID 981);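 further: cells exposed to compound for 24 hours at 37 °C; nearly all actives have a fitted effect of over 55% in size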; further: potency means the concentration at half of the fitted maximal effect; on activity, negative = cytotoxicity: on the % scale 0 is the no-effect control and ±100 the full control effect", "details": "LYMP2-010 lymphoblastoid cell viability, qHTS; series mostly up to 92.2 µM; activity, negative = cytotoxicity: at the top concentration", "in_short": "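CellTiter-Glo ATP luminescence measured cytotoxicity after 24 h compound exposure at 37 C. LYMP2-010 cells were seeded at 2500/well, with tetraoctylammonium bromide as control; concentration-response curves gave AC50 values by the Hill equation.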", "values": [{"smiles": "NC(=Nc1ccccc1)Nc1ccccc1", "activity, negative = cytotoxicity": "-21.5% (inactive)"}, {"smiles": "CN=C(NC#N)NCCSCc1nc[nH]c1C", "activity, negative = cytotoxicity": "-14% (inactive)"}, {"smiles": "COc1ccc(CN(CCN(C)C)c2ccccn2)cc1", "activity, negative = cytotoxicity": "-22.1% (inactive)"}, {"smiles": "CCCCOCCOCCOCc1cc2c(cc1CCC)OCO2", "activity, negative = cytotoxicity": "-14.3% (inactive)"}, {"smiles": "NC(=O)N1c2ccccc2C=Cc2ccccc21", "activity, negative = cytotoxicity": "-16.5% (inactive)"}, {"smiles": "O=c1[nH]c(=O)n([C@H]2C[C@H](O)[C@@H](CO)O2)cc1Br", "activity, negative = cytotoxicity": "-8.09% (inactive)"}, {"smiles": "Nc1ncn([C@@H]2O[C@H](CO)[C@@H](O)[C@H]2O)c(=O)n1", "Potency": "15.8 µM (active)"}, {"smiles": "CCCCNC(=O)NS(=O)(=O)c1ccc(C)cc1", "activity, negative = cytotoxicity": "-2.52% (inactive)"}, {"smiles": "COc1cc(Cc2cnc(N)nc2N)cc(OC)c1OC", "activity, negative = cytotoxicity": "-2.16% (inactive)"}]}, {"experiment": "Cell Viability - LYMP2-012 (AID 982);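 further: cellular ATP by luciferase luminescence where a drop means cytotoxicity; cells exposed to compound for one day before reading; nearly all actives have a fitted effect of over 55% in size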; further: potency means the concentration at half of the fitted maximal effect;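 on activity change, negative = cytotoxicity: 0% = DMSO only and full loss = 92 µM tetraoctylammonium bromide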", "details": "LYMP2-012 lymphoblastoid cell viability qHTS; series mostly up to 92.2 µM; activity change, negative = cytotoxicity: at the top concentration", "values": [{"smiles": "NC(=Nc1ccccc1)Nc1ccccc1", "activity change, negative = cytotoxicity": "-13.7% (inactive)"}, {"smiles": "CN=C(NC#N)NCCSCc1nc[nH]c1C", "activity change, negative = cytotoxicity": "-4.62% (inactive)"}, {"smiles": "COc1ccc(CN(CCN(C)C)c2ccccn2)cc1", "activity change, negative = cytotoxicity": "-20.8% (inactive)"}, {"smiles": "CCCCOCCOCCOCc1cc2c(cc1CCC)OCO2", "activity change, negative = cytotoxicity": "-0.665% (inactive)"}, {"smiles": "Nc1nc(N)c2nc(-c3ccccc3)c(N)nc2n1", "activity change, negative = cytotoxicity": "-22.1% (inactive)"}, {"smiles": "NC(=O)N1c2ccccc2C=Cc2ccccc21", "activity change, negative = cytotoxicity": "1.65% (inactive)"}, {"smiles": "O=c1[nH]c(=O)n([C@H]2C[C@H](O)[C@@H](CO)O2)cc1Br", "activity change, negative = cytotoxicity": "-9.25% (inactive)"}, {"smiles": "Nc1ncn([C@@H]2O[C@H](CO)[C@@H](O)[C@H]2O)c(=O)n1", "Potency": "15.8 µM (active)"}, {"smiles": "CCCCNC(=O)NS(=O)(=O)c1ccc(C)cc1", "activity change, negative = cytotoxicity": "-2.46% (inactive)"}, {"smiles": "COc1cc(Cc2cnc(N)nc2N)cc(OC)c1OC", "activity change, negative = cytotoxicity": "-1.17% (inactive)"}]}, {"experiment": "Cell Viability - LYMP2-014 (AID 983);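 further: plate controls were DMSO only for no effect and 92 µM tetraoctylammonium bromide for full effect; nearly all actives have a fitted effect of over 50% in size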", "details": "LYMP2-014 lymphoblastoid cells, viability qHTS; series mostly up to 92.2 µM; activity change, negative = cytotoxicity: at the top concentration", "in_short": "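Intracellular ATP loss, read by luciferase luminescence, measures acute cytotoxicity after 24 h compound exposure of lymphoblastoid LYMP2-014 cells (2500/well, 37 C). Concentration-response data fitted to the Hill equation for AC50.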", "values": [{"smiles": "NC(=Nc1ccccc1)Nc1ccccc1", "activity change, negative = cytotoxicity": "2.69% (inactive)"}, {"smiles": "CN=C(NC#N)NCCSCc1nc[nH]c1C", "activity change, negative = cytotoxicity": "2.27% (inactive)"}, {"smiles": "COc1ccc(CN(CCN(C)C)c2ccccn2)cc1", "activity change, negative = cytotoxicity": "-21.1% (inactive)"}, {"smiles": "CCCCOCCOCCOCc1cc2c(cc1CCC)OCO2", "activity change, negative = cytotoxicity": "-2.49% (inactive)"}, {"smiles": "Nc1nc(N)c2nc(-c3ccccc3)c(N)nc2n1", "activity change, negative = cytotoxicity": "-8.69% (inactive)"}, {"smiles": "NC(=O)N1c2ccccc2C=Cc2ccccc21", "activity change, negative = cytotoxicity": "-2.86% (inactive)"}, {"smiles": "O=c1[nH]c(=O)n([C@H]2C[C@H](O)[C@@H](CO)O2)cc1Br", "activity change, negative = cytotoxicity": "-11.1% (inactive)"}, {"smiles": "CCCCNC(=O)NS(=O)(=O)c1ccc(C)cc1", "activity change, negative = cytotoxicity": "-0.0831% (inactive)"}, {"smiles": "COc1cc(Cc2cnc(N)nc2N)cc(OC)c1OC", "activity change, negative = cytotoxicity": "-1.35% (inactive)"}]}, {"experiment": "Cell Viability - LYMP2-016 (AID 984);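 further: cells exposed to compound for 24 hours at 37 °C; on the % scale 0 is the no-effect control and ±100 the full control effect; nearly all actives have a fitted effect of over 55% in size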", "details": "LYMP2-016 lymphoblastoid cell viability, qHTS; series mostly up to 92.2 µM; activity change, negative = cytotoxicity: at the top concentration", "in_short": "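Human lymphoblastoid cells (LYMP2-016), 2500/well in complete medium, preincubated 5 hr at 37 C, then compound-treated 24 hr at 37 C. Intracellular ATP read by CellTiter-Glo luminescence after 30 min at room temperature; AC50 from Hill-equation concentration-response fits.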", "values": [{"smiles": "NC(=Nc1ccccc1)Nc1ccccc1", "activity change, negative = cytotoxicity": "-5.55% (inactive)"}, {"smiles": "CN=C(NC#N)NCCSCc1nc[nH]c1C", "activity change, negative = cytotoxicity": "-7.41% (inactive)"}, {"smiles": "COc1ccc(CN(CCN(C)C)c2ccccn2)cc1", "activity change, negative = cytotoxicity": "-14.7% (inactive)"}, {"smiles": "CCCCOCCOCCOCc1cc2c(cc1CCC)OCO2", "activity change, negative = cytotoxicity": "-6.85% (inactive)"}, {"smiles": "Nc1nc(N)c2nc(-c3ccccc3)c(N)nc2n1", "activity change, negative = cytotoxicity": "-16.2% (inactive)"}, {"smiles": "NC(=O)N1c2ccccc2C=Cc2ccccc21", "activity change, negative = cytotoxicity": "1.03% (inactive)"}, {"smiles": "O=c1[nH]c(=O)n([C@H]2C[C@H](O)[C@@H](CO)O2)cc1Br", "activity change, negative = cytotoxicity": "-7.79% (inactive)"}, {"smiles": "CCCCNC(=O)NS(=O)(=O)c1ccc(C)cc1", "activity change, negative = cytotoxicity": "-13.9% (inactive)"}, {"smiles": "COc1cc(Cc2cnc(N)nc2N)cc(OC)c1OC", "activity change, negative = cytotoxicity": "0.778% (inactive)"}]}]}
